The list is not random: actives were taken first. Their share in the collection is about 1.6%.
Glioma ERSR ind = inducers of ER stress response in human glioma cells; U87-MG GRP78 promoter luciferase reporter, 16 h; Potency, µM, hits mostly activators; 0.02% of 420,000 active; active means well fitted activation curve with a large enough effect; inconclusive means small, poorly fitted or top-dose-only effect; inactive means no such curve, though single readings can be large or run the other way; further: series mostly up to about 76 µM; nearly all actives have a fitted effect of over 35% in size
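Stably transfected U87-MG human glioma cells carrying a GRP78-based luminescent sensor were seeded at 1000 cells/well, pin-dosed with compounds and incubated 16 h. Luciferase reagent was then added, and end-point luminescence was read after 10 min at room temperature.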
gsp agonist = activates gsp, the McCune-Albright syndrome mutation. Potency, µM (doses to about 76.9 µM), usual class: activators. 0.13% of 340,000 active. gsp mutant cells, cAMP HTRF, 30 min; active means well fitted activation curve with a large enough effect; inconclusive means small, poorly fitted or top-dose-only effect, or another doubt; inactive means no such curve, though single readings can be large or run the other way; cell line not stated here;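 further: phosphodiesterase inhibitor Ro 20-1724 added with compounds to block cAMP breakdown; nearly all actives have a fitted effect of over 60% in size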
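Cells stably selected in G418 were plated at 2000/well, grown 16-24 hr, then given compounds in DMSO with the PDE inhibitor […] (300 uM solution added) for 30 min at 37C; cAMP was read by HTRF.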
Akt phos inh = blocks phosphorylation of Akt; Neuro2A IGF-stimulated pAkt S473 HTRF, 20 min; hits give low values; activity change, % for hits at 50 µM; 0.32% of 360,000 active; AID 651550; in the data active means activity change below about -80%; inconclusive means mostly about -51% to -80%
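Neuro2A cells (4,500/well, DMEM with 0.5% FBS) were treated with compound at a single 50 µM final concentration, stimulated with 6 nM IGF for 20 min at 37 °C, and lysed. Phospho-Akt Ser473 was read by HTRF as 665/615 ratio ×10^4.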
KCNH2 3.1 inh = KCNH2 3.1 (human) potassium channel inhibition; U2OS KCNH2 3.1, thallium flux FluxOr; hits give low values; activity change, % (tested at about 1.8 µM); 0.95% of 340,000 active;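 active means maximum activity change below -70%; inconclusive means maximum activity change from -70% to -50%; inactive means maximum activity change above -50%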;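 further: thallium influx rate constant from kinetic fluorescence after stimulation buffer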
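Kinetic fluorescence (2 min after stimulation buffer) measures Tl+ influx through KCNH2 3.1 expressed by viral transduction in U2OS cells; the rate constant is normalized against DMSO controls serving as positive and negative references.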
hERG WT inh = inhibitors of human wildtype KCNH2 potassium channel; Q12809; U2OS, BacMam KCNH2, thallium flux FluxOr; hits give low values; activity change, % at 1.84 µM; 0.37% of 340,000 active; AID 720551;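 active means maximum activity change below -70%; inconclusive means maximum activity change between -70% and -50%; inactive means maximum activity change above -50%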
Target sequence (Q12809 whole entry, looked up): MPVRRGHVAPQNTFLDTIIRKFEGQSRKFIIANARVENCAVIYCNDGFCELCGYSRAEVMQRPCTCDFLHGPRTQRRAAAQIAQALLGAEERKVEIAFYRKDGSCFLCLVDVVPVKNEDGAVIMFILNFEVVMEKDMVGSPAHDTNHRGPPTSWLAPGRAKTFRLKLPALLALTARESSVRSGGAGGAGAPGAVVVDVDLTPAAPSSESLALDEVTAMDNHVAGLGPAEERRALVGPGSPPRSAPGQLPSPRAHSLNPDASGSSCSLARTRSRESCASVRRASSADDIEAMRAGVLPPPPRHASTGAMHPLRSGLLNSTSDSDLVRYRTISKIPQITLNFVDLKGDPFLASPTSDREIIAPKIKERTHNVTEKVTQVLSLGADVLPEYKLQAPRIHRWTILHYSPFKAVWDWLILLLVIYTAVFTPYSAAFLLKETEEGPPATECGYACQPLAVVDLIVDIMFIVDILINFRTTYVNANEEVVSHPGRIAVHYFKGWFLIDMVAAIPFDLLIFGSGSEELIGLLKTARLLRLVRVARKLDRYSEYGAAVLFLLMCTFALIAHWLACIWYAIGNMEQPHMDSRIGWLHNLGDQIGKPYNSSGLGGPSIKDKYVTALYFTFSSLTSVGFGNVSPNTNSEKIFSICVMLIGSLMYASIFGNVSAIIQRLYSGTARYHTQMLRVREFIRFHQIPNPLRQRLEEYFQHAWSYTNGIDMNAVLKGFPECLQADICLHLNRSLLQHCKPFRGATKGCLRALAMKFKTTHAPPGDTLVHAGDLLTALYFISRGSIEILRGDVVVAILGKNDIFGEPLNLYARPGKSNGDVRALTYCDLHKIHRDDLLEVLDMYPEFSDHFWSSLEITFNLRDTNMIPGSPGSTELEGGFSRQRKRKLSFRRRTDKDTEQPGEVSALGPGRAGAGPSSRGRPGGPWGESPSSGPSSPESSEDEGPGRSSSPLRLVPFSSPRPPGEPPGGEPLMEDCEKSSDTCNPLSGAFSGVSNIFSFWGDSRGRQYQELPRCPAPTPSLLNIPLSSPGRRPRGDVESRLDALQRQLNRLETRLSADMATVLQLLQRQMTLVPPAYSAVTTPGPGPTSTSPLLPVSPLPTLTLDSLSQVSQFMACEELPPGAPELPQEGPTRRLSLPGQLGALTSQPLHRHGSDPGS
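U2OS cells were transduced with wild-type KCNH2 virus (2.03 x 10^8 / mL) for 4 h at room temperature, then cultured overnight at 37 C. Thallium flux was read with FluxOr dye. Rate constants were normalized to DMSO controls.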
gsp antagonist = antagonizes gsp, the McCune-Albright syndrome mutation; 0.4% of 340,000 active; Potency, µM (doses to about 76.9 µM), most hits filed as inhibitors; AID 624288; gsp-mutant cells, cAMP HTRF, 30 min; calls by dose curve; cell line not stated here;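 further: intracellular cAMP measured with PDE inhibitor Ro 20-1724 present during compound exposure; nearly all actives have a fitted effect of over 65% in size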
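Cells, 2000/well, grown 16–24 h in DMEM 10% FBS with 0.5 mg/ml G418, then compounds plus […] (300 uM addition stock), 30 min at 37C. cAMP read by HTRF (cAMP-d2 and anti-cAMP antibody-K in lysis buffer) after 30 min RT.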
Numbers stand for hits; - = inactive; ? = inconclusive; . = no result shown; [ ] = dose if it differs, or a comment.

SMILES	Glioma ERSR ind	gsp agonist	Akt phos inh	KCNH2 3.1 inh	hERG WT inh	gsp antagonist
COc1ccc(CN2CCOc3ccc(C(O)c4cccnc4)cc3C2)c(F)c1 (stereo not given)	-	.	.	.	.	.
CC(C)C(=O)N[C@@H]1CCCN1C(=O)/C=C\c1ccccc1	-	.	.	.	.	.
COC(=O)C(Cc1ccccc1)NS(=O)(=O)c1cc(Br)ccc1Br (stereo not given)	-	.	.	.	.	.
O=C(Nc1cnccn1)c1ccncc1	-	-	-	-84	-	-
C/C(=N\Nc1cc(C)nc(-c2ccccc2O)n1)c1ccccc1O	-	-	-	-	-	45µM
Cc1ccc(NC(=O)CSc2nc3ccccc3c(=O)n2CCCN2CCCCC2)cc1Cl	-	-[15.4 µM]	-	-74.5	-	-
CCn1cc(C(=O)Nc2ccc(Cl)cc2Cl)cn1	-	-[15.4 µM]	-	-	-	-
c1coc(CNc2c3c(nc4ncnn24)CCCC3)c1	-	-	-	-	-	-
COc1ccc(N(C)S(=O)(=O)c2ccc(C)cc2)c([N+](=O)[O-])c1	-	-[15.4 µM]	-	-	-	-
CN(C)c1ccc(-c2nc(NCc3cccnc3)c3ccccc3n2)cc1	-	.	.	.	.	.
N#C/C(=C1/SC[C@@H](c2ccc(Cl)cc2Cl)S1)n1ccnc1	-	.	.	.	.	.
O=C1NC[C@H](Cc2ccccc2)N(CC2CCN(CC3CCCC3)CC2)C1=O	-	.	-	-	-	-
Cn1c(=O)cc(SCC(=O)N2CCCC2)c2ccc(Cl)cc21	-	11µM	-	-	-	-
S=C(NCCc1ccccc1)N1CCCC1	-	-[15.4 µM]	-	-	-	-
CCCCCCCCCCCCCCCCCCNC(=O)OC1CCN(C(=O)OC[C@H](COC(=O)N(Cc2cccc[n+]2CC)C(=O)c2ccccc2OC)OC)CC1	-	.	.	.	.	.
CCc1noc(C)c1C(=O)Nc1nc(-c2ccc(OC)c(OC)c2)cs1	-	?	-	-	-	-
COc1ccc(CC2(CO)CCN(Cc3cccn3-c3ccccn3)CC2)cc1	-	-[15.4 µM]	-	-108.4	?	-
CC(C)(C)c1ccc(C(=O)C[n+]2cccc(Br)c2)cc1	-	.	.	.	.	.
Cn1cccc1CN1CCC[C@]2(N[C@H](c3ccccc3)[C@@H]3C(=O)N(Cc4ccccc4)C(=O)[C@@H]32)C1=O	-	?	-	-	-	.
Cc1cc(NC(=O)CSc2nnc(-c3cccc(Cl)c3)o2)no1	-	-	-	-	-	-
COc1ccc(CC2(CO)CCN(Cc3ccc4c(c3)CCO4)CC2)cc1	-	-[15.4 µM]	-	-181.1	-154.2	-
Cc1ccc(CN2CCN(Cc3ccc(-n4cccn4)cc3C)CC2CCO)cc1 (stereo not given)	-	-	-	-158.3	-91.1	-
Cc1ccc(C(=O)Nc2nc(=O)n(C(=O)c3ccccc3C)s2)cc1	-	-	-	-	-	39.8µM
O=C(C[N+]1(CC(O)c2ccccc2)CCOCC1)c1ccccc1 (stereo not given)	-	.	.	.	.	.
O=C(CCN1CCN(CCO)CC1)Nc1ccccc1	-	-	-	-	-	-
SMILES	Glioma ERSR ind	gsp agonist	Akt phos inh	KCNH2 3.1 inh	hERG WT inh	gsp antagonist
O=C(Cn1nnc(-c2ccccc2)n1)N=Nc1c(O)[nH]c2ccccc12	-	-	-105%	-	-	-
COc1ccc(NC2C[C@H]3CCCC(=O)N4CC[C@@H](C2)[C@@H]34)cc1 (stereo not given in full)	50µM	.	.	.	.	.
Cn1nc(CC(=O)Nc2ccc3c(c2)CCC3)c2ccccc2c1=O	-	-	-126.0%	-	-	-
Cc1cc(NC(=O)Cn2nc(C(=O)O)c3ccccc3c2=O)c([N+](=O)[O-])cc1C	-	-	-	-	-	-
Cc1cc(=O)n2[nH]c(SCc3ccccc3)nc2n1	-	-	-	-	-	-
N=C1N(c2ccccc2)C(=S)C(=Nc2ccccc2)N1c1ccccc1	-	-	-	-	-70.7	-
Cc1cnc(-n2ncc(C(=O)NCCc3ccccn3)c2C)nc1-c1ccc(F)cc1	-	.	.	.	.	.
COc1cc(CN2CCCC(C)C2)ccc1OCc1ccccc1 (stereo not given)	-	-[15.4 µM]	-	-84.5	-	-
CCOC(=O)C1(CCOc2ccccc2)CCN(Cc2ccncc2)CC1	-	-[15.4 µM]	-	-	-	-
COc1cccc(NC(=O)CN2C(=O)COc3ccc(S(=O)(=O)N4CCOCC4)cc32)c1	-	-	-	-	-	-
O=C(Nc1cccc(-c2cccc(F)c2)c1)C1CCN(C2CCC2)CC1	-	-	-	-91	-97	-
CCC1CN(Cc2cn[nH]c2-c2ccc(F)cc2)Cc2cc(OC)ccc2O1 (stereo not given)	-	.	.	.	.	.
Cc1ccccc1S(=O)(=O)Nc1nc2ccccc2nc1Cl	-	11.2µM	-	-	-	-
COc1ccccc1CN(C)C(=O)c1cc(-c2cccs2)nc2ccccc12	-	-	-	-	-	39.8µM
OC(COc1ccccc1)CN1CCN(C(c2ccccc2)c2ccccc2)CC1 (stereo not given)	-	-	-	-108.7	-119.8	-
Nc1nc(CN2CCN(C(c3ccccc3)c3ccccc3)CC2)nc(Nc2ccccc2)n1	-	-[15.4 µM]	-	-98	-	-
Cc1cc2n(n1)C(c1sccc1C)Nc1ccccc1-2 (stereo not given)	-	-	-	-	-	-
Nc1nc(CN2CCC(Cc3ccccc3)CC2)nc(Nc2ccccc2)n1	-	-	-	-87	-90	-
Clc1ccc(-c2csc(=Nc3cccnc3)n2CCCn2ccnc2)cc1Cl	-	-	-	?	-	-
O=C(Nc1ccc2c(c1)OCO2)N1CCN(C/C=C/c2ccccc2)CC1	-	-	-83%	-	-	-
Cc1ccc(Nc2nc(N)nc(CN3CCN(C(=O)c4ccco4)CC3)n2)cc1Cl	-	-	-	-94	-	-
CCOC(=O)C(=CNc1ccccc1Cl)C(=O)OCC	-	-	-	-	-	-
CN1C(=O)/C(=C/c2ccc3c(c2)OCO3)N=C1c1ccccc1	-	-	-	-122.6	-	-
Cc1cccc(CNC(=O)c2cnn(-c3nccc(-c4cc5ccccc5o4)n3)c2C2CC2)n1	-	.	.	.	.	.
CCCN1C2CCCC1CC(NC(=O)Nc1cccc(C(C)=O)c1)C2 (stereo not given)	-	-	-	-	-	-
SMILES	Glioma ERSR ind	gsp agonist	Akt phos inh	KCNH2 3.1 inh	hERG WT inh	gsp antagonist
CC1(C)Cc2c(sc(NC(=O)C(=O)NCC3CCCO3)c2C(N)=O)CO1 (stereo not given)	-	-	-	-	-95.4	-
CCOC(=O)C1(CCOc2ccccc2)CCN(Cc2ccc(-n3cccn3)cc2)CC1	-	-	-	-108	-130	-
COc1ccc(CC(=O)Nc2nc(-c3ccc(OC)c(OC)c3)cs2)cc1OC	-	-[15.4 µM]	-	-	-	28µM
CCS(=O)(=O)Nc1cc(C(=O)N2CCC[C@H]2CO)c2c(c1)nc(-c1ccccc1)n2C	-	.	.	.	.	.
COc1ccc(CC2(CO)CCN(Cc3ccc(OC(F)(F)F)cc3)CC2)cc1	-	-	-	-81.3	?	-
CC1CCN(S(=O)(=O)c2ccc(C(C)C)cc2)CC1	-	-	-	-	-	-
O=C(O)c1ccc(N=Nc2c(O)[nH]c3ccccc23)cc1	-	?	-	-	-	28µM

Source: PubChem BioAssay
